Values joined by “and” are separate entries in the source; they are usually repeats but may differ in a detail not shown here. Equal entries are not always repeated. Inconclusive results are not listed. Active and inactive are the calls of the source. Unless noted, calls follow the shape of the full dose curve.

This passage reports Potency results from PubChem BioAssay (Tox21).

Test [1] is described as follows: Nuclear factor erythroid 2-related factor 2/antioxidant responsive element (Nrf2/ARE) small molecule agonists: qHTS cell viability counter screen in human keratinocytes (AID 1919968; active = well fitted cell-killing curve with a large enough effect in the repeat runs; also: nearly all actives have a fitted effect of over 55% in size; also: potency is read from the fitted curve at half-maximal effect). In a few lines:
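Cells of the KeratinoSens line were plated at 1,500 per well and left for 5 h before compound transfer from DMSO stocks. After a 23 h incubation (37 C, 5% CO2), CellTiter-Fluor was added. Signal was taken as fluorescence intensity 1 h later.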

The nature of test [2]: Nuclear factor erythroid 2-related factor 2/antioxidant responsive element (Nrf2/ARE) small molecule agonists: luciferase reporter gene qHTS assay in human keratinocytes (AID 1919969). Also: nearly all actives have a fitted effect of over 35% in size. Also: potency is read from the fitted curve at half-maximal effect.
Test [3] is described as follows: G protein-coupled receptor (GPCR) small molecule agonists, calcium flux assay: HEK293 wild type cell line counter screen (AID 1920065). The gist of the method: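 Tox21 10K compounds, 15 concentrations each in triplicate, pin-transferred in DMSO onto dye-loaded cells; kinetic read at 480/540 nm for 3 min, 1 s intervals.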
The nature of test [4]: p53 small molecule agonists, cell-based qHTS assay with human liver microsomes (AID 1963577).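 Also: p53 response element beta-lactamase reporter cells with liver microsomes plus NADPH.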 In a few lines: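 16 h, 37 C exposure of p53RE-bla cells to compounds with human liver microsomes and NADPH (0.5 mg/mL final each); detection via LiveBLAzer mixture, 2 h dark at room temperature.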
Test [5] in a line: p53 small molecule agonists, cell-based qHTS assay with human liver microsomes: qHTS cell viability counter screen (AID 1963579). Also: nearly all actives have a fitted effect of over 45% in size. In a few lines: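 In this multiplexed counter screen, the reporter plates were subsequently treated with CellTiter-Glo so that cell viability, reflected by luminescence, could be recorded for p53RE-bla cells dosed 16 h with compounds under microsomal activation (HLM and NADPH).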

Test [6] in a line: p53 small molecule agonists, cell-based qHTS assay with rat liver microsomes: qHTS cell viability counter screen (AID 1963580). Also: nearly all actives have a fitted effect of over 45% in size. In a few lines: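 Cytotoxicity counter screen: intracellular ATP read by CellTiter-Glo luminescence in the p53 reporter wells. HCT-116 p53RE-bla cells were treated for 16 h at 37 C alongside rat liver microsomes and NADPH, each 0.5 mg/mL final.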
Test [7] is described as follows: p53 small molecule agonists, cell-based qHTS assay: qHTS cell viability counter screen (AID 1963581). Also: nearly all actives have a fitted effect of over 45% in size. In a few lines:
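ATP content measured by luminescence in HCT-116 p53RE-bla cells treated 16 h at 37 C, same wells as the reporter screen.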

Test [8] is described as follows: p53 small molecule agonists, cell-based qHTS assay (AID 1963582; active = well fitted activation curve with a large enough effect in the signal ratio in the repeat runs, not every such curve was filed as active; the % refers to the signal ratio; also: potency is read from the fitted curve at half-maximal effect). In a few lines: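 16 h compound exposure (37 C) of p53 response element–bla cells, preceded by 5 h recovery at 37 C/5% CO2; read-out via LiveBLAzer B/G FRET substrate, 2 h RT, fluorescence intensity.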
For test [9], the target named is 5-hydroxytryptamine receptor 2A (Homo sapiens) (UniProt P28223). The experiment in a line: 5-hydroxytryptamine receptor 2A (HTR2A) small molecule antagonists, cell-based qHTS assay (AID 1963586). Also: nearly all actives have a fitted effect of over 45% in size. In a few lines: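 CHO cells stably expressing human HTR2A were plated for 18 h at 37 C, then loaded with calcium dye for 1 h. Compounds were preincubated 5 min at room temperature before DOI (4 nM solution) was added. Kinetic fluorescence was read for 3 min.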
5-hydroxytryptamine receptor 2A (Homo sapiens), sequence (P28223 whole entry, looked up): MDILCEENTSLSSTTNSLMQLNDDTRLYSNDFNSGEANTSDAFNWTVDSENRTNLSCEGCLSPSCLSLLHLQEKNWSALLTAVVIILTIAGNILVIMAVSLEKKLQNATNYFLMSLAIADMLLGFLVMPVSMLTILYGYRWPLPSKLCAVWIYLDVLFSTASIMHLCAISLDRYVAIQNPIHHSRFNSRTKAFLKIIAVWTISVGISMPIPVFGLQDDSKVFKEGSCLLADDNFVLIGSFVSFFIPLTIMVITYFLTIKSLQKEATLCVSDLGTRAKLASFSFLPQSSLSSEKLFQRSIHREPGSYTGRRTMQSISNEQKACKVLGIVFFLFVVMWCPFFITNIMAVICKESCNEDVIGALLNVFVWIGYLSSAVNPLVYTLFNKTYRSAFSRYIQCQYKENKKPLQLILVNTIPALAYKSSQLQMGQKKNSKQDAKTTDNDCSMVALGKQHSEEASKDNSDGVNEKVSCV

For test [10] the target is unchanged. The experiment in a line: 5-hydroxytryptamine receptor 2A (HTR2A) small molecule agonists, cell-based qHTS assay (AID 1963587). Also: nearly all actives have a fitted effect of over 30% in size. The gist of the method:
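Kinetic calcium-flux fluorescence (2 min, 1 sec intervals) after compound addition in agonist mode. HTR2A-CHO cells were cultured 18 h, then dye-loaded 1 h at 37 C.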

For test [11], the target named is Muscarinic acetylcholine receptor M1 (Homo sapiens) (UniProt P11229). The experiment in a line: Cholinergic receptor muscarinic 1 (CHRM1) small molecule antagonists, cell-based qHTS assay (AID 1963588). Also: nearly all actives have a fitted effect of over 40% in size. The gist of the method: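 Compounds were tested at 15 concentrations in three independent runs. Dye-loaded CHRM1-CHO cells were exposed 5 min at room temperature before stimulation by acetylcholine added at 50nM. Intracellular calcium was read kinetically on FDSS for 3 min.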
Muscarinic acetylcholine receptor M1 (Homo sapiens), sequence (P11229 whole entry, looked up): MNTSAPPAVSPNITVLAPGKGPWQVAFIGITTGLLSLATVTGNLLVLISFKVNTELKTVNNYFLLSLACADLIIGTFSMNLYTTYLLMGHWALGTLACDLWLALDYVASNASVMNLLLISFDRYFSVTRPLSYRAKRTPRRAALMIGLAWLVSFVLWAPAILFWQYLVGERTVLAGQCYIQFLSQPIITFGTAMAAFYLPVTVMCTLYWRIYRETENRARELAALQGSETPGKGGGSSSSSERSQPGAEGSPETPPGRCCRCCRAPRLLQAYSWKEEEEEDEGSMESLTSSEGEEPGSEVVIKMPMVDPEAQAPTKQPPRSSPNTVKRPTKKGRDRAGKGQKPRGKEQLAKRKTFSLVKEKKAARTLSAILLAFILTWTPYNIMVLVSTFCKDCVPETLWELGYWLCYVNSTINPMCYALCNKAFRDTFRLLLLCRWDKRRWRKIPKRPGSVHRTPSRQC

For test [12] the target is unchanged. The experiment in a line: Cholinergic receptor muscarinic 1 (CHRM1) small molecule agonists, cell-based qHTS assay (AID 1963589). Also: nearly all actives have a fitted effect of over 35% in size. In a few lines:
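Homogeneous fluorescence calcium flux, agonist mode. Human M1-expressing CHO cells; compound dosed at 15 concentrations, three independent runs; signal sampled every 1 sec.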

Test [13] in a line: cAMP Responsive Elements (CRE) small molecule agonists, cell-based qHTS assay (AID 1963590). In a few lines: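 HEK 293T cells stably bearing CRE-bla were plated at 2,000 cells per well and rested 18 h. Compounds, positive controls or DMSO were added for 3 h at 37 C. LiveBLAzer B/G substrate was then loaded for 2 h at room temperature.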
Test [14] can be described thus: cAMP Responsive Elements (CRE) small molecule antagonists, cell-based qHTS assay (AID 1963591; active = well fitted inhibition curve with a large enough effect in the signal ratio in the repeat runs, not every such curve was filed as active; the % refers to the signal ratio). The gist of the method: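 First, CRE-bla HEK293T cells settled 18 h at 37 C. Next, compound and 0.25 uM final NKH477 were applied for 3 h. Last, LiveBLAzer B/G substrate was loaded for 2 h at room temperature.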
Test [15] has as its target D(2) dopamine receptor (Homo sapiens) (UniProt P14416). Briefly: Dopamine D2 receptor (DRD2) small molecule agonists, cell-based qHTS assay (AID 1963594). Also: nearly all actives have a fitted effect of over 35% in size. In a few lines:
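cAMP accumulation in DRD2-HEK293 cells measured by HTRF after 1 h detection; compounds added 10 min before NKH477 (200nM […]) forskolin-analogue stimulation, 30 min at room temperature, with Ro20-1724 present at 0.1 mM final.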

Test [16] has the same target. The experiment in a line: Dopamine D2 receptor (DRD2) small molecule antagonists, cell-based qHTS assay (AID 1963595; active = well fitted inhibition curve with a large enough effect in the signal ratio in the repeat runs, with a control signal flat; the % refers to the signal ratio). The gist of the method: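 Antagonist mode in DRD2-HEK293 cells: after compound addition with 0.1 mM Ro20-1724, cells received quinpirole (12 nM) and NKH477 (200 nM) for 30 min at room temperature; HTRF cAMP read after 1 h detection.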
Test [17] in a line: p53 small molecule agonists, cell-based qHTS assay with rat liver microsomes (AID 1963578). The gist of the method:
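With rat liver microsomes and NADPH present (0.5 mg/mL final each), p53RE-bla cells are treated with compound for 16 h at 37 C. LiveBLAzer detection mixture is then applied for 2 h at room temperature in the dark.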

Test [18] has as its target Beta-2 adrenergic receptor (Homo sapiens) (UniProt P07550). The experiment in a line: Adrenergic beta2 receptor (ADRB2) small molecule antagonists, cell-based qHTS assay (AID 1963592). Also: series mostly up to about 92 µM; nearly all actives have a fitted effect of over 50% in size. The gist of the method: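 Assay format: CHO-ADRB2 cells, 18-20hr seeding at 37C/5% CO2, then compound plus 1nM isoproterenol agonist mix for 0.5hr RT. Homogeneous time-resolved fluorescence cAMP detection after 1hr, expressed as 665/615 nm ratio.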

For test [19] the target is unchanged. Briefly: Adrenergic beta2 receptor (ADRB2) small molecule agonists, cell-based qHTS assay (AID 1963593).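 Also: CHO cells stably overexpressing human ADRB2.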 In a few lines:
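CHO cells stably over-expressing ADRB2 were plated overnight at 37C, then dosed with compounds plus a stimulation mix containing 100uM IBMX and 25uM Ro-20-1724 for 0.5hr at room temperature. cAMP was measured by HTRF competition, 1hr.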

D(2) dopamine receptor (Homo sapiens), sequence (P14416 whole entry, looked up): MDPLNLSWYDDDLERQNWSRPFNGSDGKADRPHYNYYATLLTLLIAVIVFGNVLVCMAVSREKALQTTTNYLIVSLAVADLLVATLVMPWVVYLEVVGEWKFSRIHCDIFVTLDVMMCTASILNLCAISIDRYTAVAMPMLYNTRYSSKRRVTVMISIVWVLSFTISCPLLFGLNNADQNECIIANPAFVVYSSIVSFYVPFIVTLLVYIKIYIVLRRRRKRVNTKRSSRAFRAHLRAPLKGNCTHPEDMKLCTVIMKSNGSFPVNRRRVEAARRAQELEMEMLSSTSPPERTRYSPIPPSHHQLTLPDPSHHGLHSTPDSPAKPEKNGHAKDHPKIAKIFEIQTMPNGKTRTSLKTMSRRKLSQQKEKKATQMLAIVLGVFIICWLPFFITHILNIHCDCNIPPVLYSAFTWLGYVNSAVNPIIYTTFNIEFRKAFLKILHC
Beta-2 adrenergic receptor (Homo sapiens), sequence (P07550 whole entry, looked up): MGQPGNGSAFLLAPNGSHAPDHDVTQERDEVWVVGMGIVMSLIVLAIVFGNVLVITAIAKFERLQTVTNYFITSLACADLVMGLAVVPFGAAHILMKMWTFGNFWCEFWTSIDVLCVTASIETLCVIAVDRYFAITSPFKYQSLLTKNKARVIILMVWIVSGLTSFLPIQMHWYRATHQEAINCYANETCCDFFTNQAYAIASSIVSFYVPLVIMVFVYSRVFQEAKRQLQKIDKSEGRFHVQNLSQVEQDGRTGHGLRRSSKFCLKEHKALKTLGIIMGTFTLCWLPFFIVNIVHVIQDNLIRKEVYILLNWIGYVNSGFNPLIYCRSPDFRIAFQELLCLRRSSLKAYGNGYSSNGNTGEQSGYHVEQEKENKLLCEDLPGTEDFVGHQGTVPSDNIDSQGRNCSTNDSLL

In the case of `CCCC(=O)C(C)=O`, the Potency result in test [1], in test [2], in test [3], in [4], in test [5] and in test [6] was “inactive” each time. In addition, the Potency entry in test [7], in test [8], in test [9], in test [10], in [11] and in test [12] was “inactive” in each case. In addition, the Potency entry in test [13], in test [14], in [15] and in test [16] was “inactive” in each case.
For the compound `CCOC(=O)n1ccn(C)c1=S`, the Potency entry in test [1], in [2], in test [3], in test [4], in test [17] and in test [5] was “inactive” throughout. Further, the Potency entry in [6], in test [7], in test [13], in test [14], in [18] and in test [19] was “inactive” throughout. Moreover, the Potency entry in test [15] and in [16] was “inactive” in each case.
Regarding `COc1cccc2c1C(=O)c1c(O)c3c(c(O)c1C2=O)C[C@@](O)(C(=O)CO)C[C@@H]3O[C@H]1C[C@H](N)[C@H](O)[C@H](C)O1`, the Potency was 7.5 µM (active) in test [1]; 2.73 µM (active) and 6.68 µM (active) in [2]; 0.457 µM (active) in [8]. Besides, the Potency entry in test [3], in test [4], in test [17], in [5], in test [7] and in test [13] was “inactive” throughout.
As for `Nc1cc(C(Cl)=C(Cl)Cl)c(S(N)(=O)=O)cc1S(N)(=O)=O`, the Potency entry in test [1], in [2], in [3], in test [4], in [17] and in test [5] was “inactive” throughout. Moreover, the Potency entry in [8], in test [9], in test [10], in [12], in test [13] and in test [14] was “inactive” throughout. For the same compound, the Potency entry in [18], in test [15] and in [16] was “inactive” throughout.
On to `OCC(CO)(CO)CO`, for which the Potency entry in test [1], in test [2], in [3], in test [5], in [6] and in test [7] was “inactive” each time. Besides, the Potency result in test [9], in test [10], in test [11], in test [12], in [13] and in [14] was “inactive” in each case. Moreover, the Potency result in [15] and in test [16] was “inactive” each time.
On to `CC(=O)[O][Al][O]C(C)=O`, for which the Potency entry in [1], in test [2], in test [3], in test [17], in test [5] and in test [6] was “inactive” throughout. Moreover, the Potency result in test [7], in test [8], in test [9], in test [10], in test [11] and in [12] was “inactive” throughout. Besides, the Potency entry in [13], in [18], in [19], in test [15] and in [16] was “inactive” each time.
Regarding `CCC(=O)OCc1ccccc1`, the Potency result in [1], in test [2], in test [3], in [4], in [17] and in test [5] was “inactive” throughout. For the same compound, the Potency entry in test [6], in test [7], in [9], in [11], in test [14] and in [18] was “inactive” throughout. Also, the Potency entry in test [15] and in test [16] was “inactive” in each case.
Take `C=C(C)C(=O)OCCOP(=O)(O)O`: the Potency entry in [1], in [2], in test [3], in test [4], in test [17] and in test [7] was “inactive” each time. In addition, the Potency entry in [8], in [9], in [10], in test [11], in test [12] and in test [13] was “inactive” in each case. Besides, the Potency result in [14], in [19], in [15] and in test [16] was “inactive” throughout.
